Results filed as inconclusive are left out. Active and inactive are the calls of the source. Calls come from the whole dose curve.
Target: Peroxisome proliferator-activated receptor delta (Homo sapiens) (UniProt Q03181)
Assay: qHTS assay for small molecule agonists of peroxisome proliferator-activated receptor delta signaling (AID 588534)
Conditions: HEK293T PPARdelta-UAS-bla, beta-lactamase ratio, 18 h; series mostly up to 76.7 µM
Summary of the method: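 Reporter cells were plated and held 5 hrs at 37 C before compounds were added. After 18 hrs at 37 C, CCF4 dye was loaded for 2 hrs at RT and fluorescence measured.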

Chain of Peroxisome proliferator-activated receptor delta (Homo sapiens) (Q03181 whole entry, looked up): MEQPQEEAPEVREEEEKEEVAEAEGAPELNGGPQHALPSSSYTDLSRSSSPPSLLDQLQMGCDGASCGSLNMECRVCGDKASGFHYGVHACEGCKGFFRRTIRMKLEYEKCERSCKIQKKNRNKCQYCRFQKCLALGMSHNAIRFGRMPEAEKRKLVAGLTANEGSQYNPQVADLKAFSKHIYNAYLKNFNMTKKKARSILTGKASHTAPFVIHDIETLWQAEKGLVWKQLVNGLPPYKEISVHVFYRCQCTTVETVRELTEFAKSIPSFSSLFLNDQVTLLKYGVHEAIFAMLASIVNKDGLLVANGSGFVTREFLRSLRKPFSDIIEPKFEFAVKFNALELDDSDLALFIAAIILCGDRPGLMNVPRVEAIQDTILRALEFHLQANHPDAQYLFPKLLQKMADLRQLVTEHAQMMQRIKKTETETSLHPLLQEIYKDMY

Structure (SMILES) | outcome
S=C(NC1CCCCC1)NC1CCCCC1 | inactive
OC/C(Br)=C(\Br)CO | inactive
CCCCCCCCCCCCC1CO1 (centres undefined) | inactive
CC(C)(C)c1ccc(OCC2CO2)cc1 (centres undefined) | inactive
CC(COCC(C)OC(=O)c1ccccc1)OC(=O)c1ccccc1 (centres undefined) | inactive
Nc1ccc(F)cc1F | inactive
CC(C)[C@@H]1CC[C@@H](C)C[C@H]1O | inactive
CCCCOCCOCCSC#N | inactive
Fc1ccccc1 | inactive
N[C@@H]1[C@@H](O)[C@H](O)[C@@H](CO)O[C@H]1O | inactive
Cc1cccc([N+](=O)[O-])c1C | inactive
Nc1ccc([N+](=O)[O-])c(N)c1 | inactive
Cc1ccc(S(=O)(=O)NCl)cc1 | inactive
Cc1ccc(C)c([N+](=O)[O-])c1 | inactive
CC/C=C1/OC(=O)c2ccccc21 | inactive
CCCCC/C=C\C/C=C\CCCCCCCC(=O)OC | inactive
NS(=O)(=O)O | inactive
O=C1OC2(c3cc(Br)c(O)c(Br)c3Oc3c2cc(Br)c(O)c3Br)c2c(Cl)c(Cl)c(Cl)c(Cl)c21 | inactive
CO[Si](OC)(OC)c1ccccc1 | inactive
O=[N+]([O-])c1cccc(I)c1 | inactive

Structure (SMILES) | outcome
CCOC(C)=O | inactive
O=C1NC(=O)c2cc([N+](=O)[O-])ccc21 | inactive
Nc1ccc(Cl)cc1[N+](=O)[O-] | inactive
CC(O)COC(C)(C)C (centres undefined) | inactive
C=C(C)C(=O)OCCOC(=O)C(=C)C | inactive
CC1=C2[C@@H]([C@H](C)CC[C@H]2/C=C(\C)C(=O)O)[C@H](O)C1 | inactive
COc1ccc(N)c(OC)c1 | inactive
COC(=O)CS | inactive
CCOC(=O)COc1cc(-n2ncc(C(F)(F)F)c(C)c2=O)c(F)cc1Cl | inactive
CCCCN(CCCC)CCCC | inactive
Cc1ccc2c(c1)C(=O)OC2=O | inactive
CC1CCCO1 (centres undefined) | inactive
CC(C)(O)CCC(C)(C)O | inactive
Cc1cccc(C)c1O | inactive
CCCCCCCCCCCCCO | inactive
Oc1ccc(O)c2c(O)cccc12 | inactive
Clc1nc2ccccc2nc1Cl | inactive
C=C(C)C(=O)OCCN(C)C | inactive
CC(C)(C)C(O)/C(=C\c1ccc(Cl)cc1)n1cncn1 (centres undefined) | inactive

Source: PubChem BioAssay (NCATS)
